Sampled rows, rich in hits. Any-hit rate of the full collection: about 5.3%.
Lassa entry inh: qHTS for Inhibitors of binding or entry into cells for Lassa Virus. Lassa virus pseudotype entry inhibition, cell reporter. Potency, µM (highest dose often 37.9 µM), without a hit: at the highest dose activity change, negative = inhibition, most hits filed as inhibitors. 300,000 tested, 1.2% active; calls by dose curve; tested in HEK293 cells; also: nearly all actives have a fitted effect of over 50% in size
FMDV antiviral: High Throughput Screening for Foot and Mouth Disease Virus Antivirals. FMDV antiviral cell-based qHTS. Potency, µM (doses to about 57.9 µM), for inactives: at the highest dose activity change, negative = inhibition, hits mostly inhibitors. 410,000 tested, 1.2% active; calls by dose curve; tested in HEK293T cells; also: read-out not given here; nearly all actives have a fitted effect of over 45% in size
VACV Venus inh: qHTS for Stage-Specific Inhibitors of Vaccinia Orthopoxvirus: Venus Reporter Primary qHTS; Vaccinia virus Venus reporter expression, fluorescence; 330,000 tested, 0.46% active; Potency, µM (top dose mostly 36.5 µM), for the others: at the highest dose activity change, negative = inhibition, usual class: inhibitors; calls by dose curve; tested in A549 cells; also: nearly all actives have a fitted effect of over 30% in size
HCV inhibitor: qHTS Assay for Inhibitors of Hepatitis C Virus (HCV). Huh7.5.1 HCVcc-Cre infection, luciferase reporter, 44 h. Potency, µM (top dose mostly 41.8 µM), for the others: at the top dose activity change, negative = inhibition, hits mostly inhibitors. 340,000 tested, 3.4% active; active = well fitted inhibition curve with a large enough effect; inconclusive = small, poorly fitted or top-dose-only effect, or another doubt; inactive = no such curve, though single readings can be large or run the other way
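Infectious HCV cell culture screen: compound-treated cells (1,000/well, pre-plated 4 h) are infected with HCVcc-Cre at roughly 0.5 moi and grown 44 h. Infection is quantified by luciferase signal after 15 min substrate incubation at room temperature.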
VACV mCherry inh: qHTS for Stage-Specific Inhibitors of Vaccinia Orthopoxvirus: mCherry Reporter Primary qHTS | Vaccinia virus mCherry reporter infection, fluorescence | Potency, µM (highest dose often 36.5 µM), for inactives: at the top dose activity change, negative = inhibition, actives largely listed as inhibitors | 310,000 tested, 0.63% active; calls by dose curve; tested in A549 cells; also: nearly all actives have a fitted effect of over 35% in size
MARV entry inh: qHTS for inhibitors of binding or entry into cells for Marburg Virus. Marburg virus pseudotyped entry inhibition, cell reporter. Potency, µM (highest dose often 37.8 µM), for inactives: top-dose activity change, negative = inhibition, most hits filed as inhibitors. 300,000 tested, 1.8% active; calls by dose curve; tested in HEK293 cells
Active calls of the source: *; i = inactive; ? = inconclusive; · = no result shown; [ ] = another dose, or the depositor's remark. % is scaled to controls: 0 for no effect and ±100 for the full control effect; potency is read from the fitted curve at half-maximal effect.

SMILES	Lassa entry inh	FMDV antiviral	VACV Venus inh	HCV inhibitor	VACV mCherry inh	MARV entry inh
CS(=O)(=O)c1ccc(-c2cccc3c2OC(CNC(=O)c2cc(C4CC4)[nH]n2)C3)cc1 (centres undefined)	·	-13.0%	1.7%	·	-7.9%	·
Oc1ccccc1-[n+]1c(-c2ccccc2)cc(-c2ccccc2)cc1-c1ccccc1	·	28.2µM*	1.5%	·	-5.7%	·
CN(Cc1ccon1)C(=O)c1cnn(-c2ncc3c(n2)-c2ccccc2CCC3)c1C1CC1	·	20.0%	-0.2%	·	-13.6%	·
Nc1nonc1-n1nnc(C(=O)N/N=C/c2cc(Br)cs2)c1-c1ccccc1	-19.3%[46.1 µM]	-21.6%	-21.1%	-10.7%	-27.9%	5.62µM*
Cc1ccc(-n2c(O)c(/C=N/Nc3ccc(S(=O)(=O)N4CCOCC4)cc3[N+](=O)[O-])c3ccccc3c2=O)c(C)c1	?	10µM*	-29.8%	11.2µM*	i	?
COc1cccc(/C=N/Nc2nccnc2Cl)c1O	2.06µM*	12.6µM*	?	2.51µM*	1.26µM*	1.64µM*
COc1ccc(OC)c(-c2cc(Cl)c3c(c2)CC(CNC(=O)C(C)N2CCOCC2)O3)c1 (centres undefined)	·	8.0%	8.1%	·	-10.9%	·
O=C(NCCCN1CCc2ccccc2C1)C1CCN(c2nnc(-n3cccc3)s2)CC1	6.0%	-29.8%	-4.8%	?	-13.7%	14.6µM*
COc1cccc(CNS(=O)(=O)c2c(C(=O)N3CCC(C)CC3)c(C)n(C)c2C)c1	15.2%[46.1 µM]	30.6%	-6.3%	·	-8.1%	·
COc1ccc(/C=N/Nc2nccnc2Cl)cc1	8.2µM*	·	-7.0%	-0.9%	-13.5%	?
Cc1ccc(Nc2ccc(S(=O)(=O)N3CCOCC3)cc2[N+](=O)[O-])cc1C	?	?	-22.5%	17.8µM*	-23.2%	?
CCc1cccc(C)c1NC(=O)CSc1nc(C)cc(C)c1C(=O)Nc1ccccc1	4.8%[46.1 µM]	-28.1%	-9.3%	·	-9.0%	-14.1%[46.1 µM]
Nc1nc(N)c(-c2ccccc2)s1	·	·	-8.7%	·	-14.5%	·
Cc1cc(C(=O)N/N=C2\CC(=O)CC(C)(C)C2)c(C)n1-c1ccccc1	19.7%	0.0%	·	-19.5%	·	2.91µM*
Brc1cccc(-c2nnc(SCc3nc4ccccc4[nH]3)o2)c1	-1.5%	?	?	-12.0%	10µM*	-3.0%
CC(O)(COc1ccccc1)c1ccc2c(c1)CN(Cc1cccnc1)CCO2 (centres undefined)	·	-19.4%	-4.6%	·	-19.1%	·
Nc1ccccc1-[n+]1c(-c2ccccc2)cc(-c2ccccc2)cc1-c1ccccc1	?	?	-16.9%	-6.1%	-25.0%	8.91µM*
[O-]c1ccccc1-[n+]1c(-c2ccccc2)cc(-c2ccccc2)cc1-c1ccccc1	·	28.2µM*	-26.6%	6.31µM*	-29.2%	·
Nc1ccc2cc3[nH]c4cc(N)ccc4c3nc2c1	?	-19.2%	-24.6%	1.58µM*	?	?
N#Cc1c(Nc2ccccc2)[n+]([O-])c2ccc(Cl)cc2[n+]1[O-]	3.16µM*	-13.3%	?	2.82µM*	-15.2%	?
CC(=O)C1=C(O)C(=O)N(c2cccc(C(=O)O)c2)[C@@H]1c1ccc(F)cc1	·	·	·	·	·	25.3%
O=C(Cn1c(=O)n(Cc2ccco2)c(=O)c2c3c(sc21)CCCCC3)Nc1ccccc1	-21.1%	-1.5%	-7.2%	-18.4%	i	-1.3%
CC(C)OCCCNC(=O)c1c(N)n(Cc2cccs2)c2nc3ccccc3nc12	?	-29.3%	28.2µM*	10µM*	·	?
Cc1cc(C(=O)N/N=C2\CC(=O)CC(C)(C)C2)c(C)n1-c1ccc(F)cc1	6.0%	0.0%	-13.7%	-19.7%	i	-13.7%
COCCCNC(=O)N1CCN(c2nnc(C)c3c(C)n(-c4ccc(Cl)cc4)nc23)CC1	14.9%[46.1 µM]	-22.4%	?	·	8.91µM*	·
SMILES	Lassa entry inh	FMDV antiviral	VACV Venus inh	HCV inhibitor	VACV mCherry inh	MARV entry inh
Cc1cc(Cc2cc(C)c(O)c(CO)c2)cc(CO)c1O	?	-26.9%	-25.6%	-1.0%	5.62µM*	?
Cc1c(C(=O)N2CCOCC2)sc2ncnc(N3CCc4ccccc4C3)c12	-27.2%	-19.3%	-21.5%	7.5%	·	-5.1%
CCN1CCN(c2ncc3c(n2)CCN(Cc2ccc(OC)c(OC)c2)C3)CC1	-12.8%[46.1 µM]	-23.5%	-0.4%	·	-3.9%	·
Cc1cc(NC(=O)c2cc3cccc([N+](=O)[O-])c3[nH]2)ccc1F	·	6.3%	·	11.2µM*	·	·
COc1ccc(/C=C2\SC(=O)N(CCCC(=O)Nc3cc(Cl)ccc3C(=O)O)C2=O)cc1	0.398µM*	0.282µM*	-1.8%	-5.9%	i	1.26µM*
Cc1cnc(N)c2c(=O)oc3ccccc3c12	·	1.8%	-5.1%	6.31µM*	-14.5%	-3.0%
COCc1cc(C)nc(SCC(=O)Nc2ccc3c(c2)OCO3)c1C#N	11.0%	-2.4%	-25.1%	11.2µM*	-3.6%	-7.5%
CCNc1ncc2nc(-c3cccc(C#N)c3)c(=O)n(Cc3cccc(OC)c3)c2n1	·	-6.8%	·	·	·	·
COCCCNC(=O)c1sc2ncnc(N3CCc4ccccc4C3)c2c1C	?	?	·	?	·	8.2µM*
CC(C)CCn1c(N)c(C(=O)NCc2cccs2)c2nc3ccccc3nc21	-22.1%	0.5%	-8.3%	14.1µM*	-8.7%	?
COc1cc(Cl)nn(-c2ccccc2)c1=O	-6.2%	-1.2%	-6.7%	4.7%	-9.9%	?
COc1ccc(/C=C2\SC(=S)N(CCC(=O)Nc3ccccc3C(=O)O)C2=O)cc1	-10.6%[46.1 µM]	-9.9%	-2.6%	24.6%	-8.0%	5.1%[46.1 µM]
O=C(NN=Cc1ccc(N(CCCl)CCCl)cc1)c1cccnc1	?	12.2%	-4.1%	?	-16.3%	5.62µM*
CCC(=O)Nc1cccc(C(=O)/C=C/c2ccccc2)c1	10µM*	17.8µM*	-18.9%	-26.2%	·	?
Cc1nc(C)c(C(=O)NN=Cc2ccc(N(CCCl)CCCl)cc2)s1	7.08µM*	-14.7%	-25.0%	-4.3%	i	?
CCCCC[C@@H](C)N1C[C@H](COCc2ccccc2)Oc2cc(N3CCC[C@@H]3COC)ccc2S1(=O)=O	·	38.8%	11.6%	·	13.4%	·
O=c1[nH]c(SCCOc2ccccc2F)nc2ccccc12	1.0%	15.6%	-13.5%	-28.1%	-15.9%	?
CCOc1cccc(-c2c(C(=O)N/N=C(\C)c3ccncc3)nnn2-c2nonc2N)c1	11.4%[46.1 µM]	-11.7%	-6.6%	3.3%	-29.1%	-18.8%[46.1 µM]
CC(C)C(=O)Nc1c(-c2ccccc2)c(=O)c2ccccc2n1C	-16.4%	-14.9%	-5.6%	9.3%	i	-4.2%[46.1 µM]
COC(=O)[C@@H]1CCCN1Cc1ccc2c(c1)CN(Cc1ccccc1)CCO2	·	-9.6%	-8.3%	·	-17.8%	·
CCc1ccc(OCC2c3cc(OC)c(OC)cc3CCN2C(=O)c2ccc(S(=O)(=O)N3CCCC3)cc2)cc1 (centres undefined)	?	-5.1%	-2.8%	·	0.8%	·
O=C(O)c1ccc(/C=N\Nc2ccc(S(=O)(=O)N3CCOCC3)cc2[N+](=O)[O-])cc1	·	3.5%	·	6.7%	·	·
Cc1cc(Cc2ccc(N)c(C)c2)ccc1N	-0.5%	-3.1%	-5.3%	-8.4%	?	1.0%
